Laboratory results as given in ChEMBL document CHEMBL3988442, “University of Dundee, Small-Polar-MMV Screening Library” (2021).
About 13,000 (27%) of roughly 48,000 compounds showed an effect of 50% or more. The list shows a part of the results.

system: Wolbachia pipientis; experiment: Anti-Wolbachia Cell-Based Screen; assay type: functional; parameters: scale not given: in the data most compounds retested in dose-response had high values; conditions: 5 µM

| Compound | Percent Effect |
| --- | --- |
| CC(C)n1ccnc1CN1CCCN(C(=O)c2cccnc2O)CC1 | 3.954% |
| O=C(NCc1ccccc1CO)Nc1ccc2c(c1)CCO2 | 11.78% |
| CN(Cc1ccco1)Cc1ccccc1CNC(=O)c1c[nH]nn1 | 2.895% |
| Nc1cc2c(nn1)CCN(C(=O)c1ccc(-c3ccco3)[nH]c1=O)C2 | 1.419% |
| Cc1cc(N2CCCN(CCc3ccccc3)CC2)ccn1 | 5.317% |
| COc1ccccc1C(=O)N1CC(=O)N(C2CCCCC2)CC(O)C1 (centres undefined) | 104.3% |
| CCc1ccc2nc(C)cc(C(=O)NC3CCCCNC3=O)c2c1 (centres undefined) | -55.41% |
| CCCOc1ccc2c(c1)OCC(C(=O)NC(C)Cn1ccnc1)=C2 (centres undefined) | 6.426% |
| CNc1cc(C)nc(N2C[C@H](NC(=O)C3CCOCC3)[C@@H](C3CC3)C2)n1 | -20.28% |
| Cc1nnsc1C(=O)N(C)Cc1nc(-c2ccccn2)no1 | -8.145% |
| CC(C)(NCc1cccc(C#N)c1)c1ccc2c(c1)OCO2 | 0.8425% |
| Cc1nsc(N2CCN(C(=O)Nc3cccc(C#N)c3)CC2)n1 | -11.67% |
| Cc1ncc2c(n1)CN(Cc1noc(C3CC3)n1)CC2 | 2.312% |
| Cn1ccc(C(=O)NC2CCC23CCN(CC2CCOCC2)CC3)c1.O=C(O)C(F)(F)F (centres undefined) | 102.1% |
| COc1cccc(OCCNCc2ccccc2)c1.O=C(O)C(=O)O | 105.9% |
| CNC(=O)N1CCC(=Cc2ccccc2)CC1 | -5.2% |
| CCN(CC)CCn1cc(NC(=O)c2ccccc2OC)cn1 | 7.312% |
| FC(F)(F)CCc1ccnc(NCc2csc(N3CCOCC3)n2)n1 | 9.156% |
| COCCOc1ccc(NC(=O)N2CCCC2c2cc(C)no2)cn1 (centres undefined) | -1.531% |
| CN1CCN(C(=O)C2CCCN2c2ncnc3ccsc23)CC1 (centres undefined) | -5.799% |
| CC(C)c1noc(C(C)N2CCN(CCO)CC2)n1 (centres undefined) | -1.52% |
| Cc1csc(CNC(=O)N(C)Cc2ccc3c(c2)OCCO3)n1 | -8.149% |
| CN(C)CC1CSCCCN1C(=O)Nc1ccc(C(C)(C)C)cc1 (centres undefined) | -13.3% |
| COCCNC(=O)c1ccnn1-c1ccc2ccccn12 | -19.09% |
| O=C(O)C(F)(F)F.O=C(c1cc[nH]n1)N1CCC(F)(F)C2(CCN(c3ccccn3)C2)C1 (centres undefined) | -20.89% |
| CN(Cc1ccco1)c1ccc(-c2nccn2C)nn1 | -4.631% |

| Compound | Percent Effect |
| --- | --- |
| CCN1CCC(CNC(=O)Nc2cnn(CC(N)=O)c2)C1 (centres undefined) | -9.388% |
| O=C(NCc1ccccn1)c1cnc(C2CCCN2)cn1 (centres undefined) | 135% |
| Cc1oc(-c2ccsc2)nc1CNCCn1cccn1 | -19.09% |
| CCN(Cc1csc(CS(C)(=O)=O)n1)c1cccc(CO)c1 | 6.548% |
| CCN1CCOCC2(CCCN(C(=O)c3cnccn3)C2)C1 (centres undefined) | 95.08% |
| CC(C)CN1C(=O)C2(CCCC2)NC12CCSCC2 | -2.921% |
| CCNC(=O)N1CCC(NC(=O)NCCc2cc(F)cc(F)c2)C1 (centres undefined) | -1.465% |
| O=C(O)c1cncc(Cc2cccc(F)c2)c1 | 136.9% |
| CCS(=O)(=O)CC(=O)N1CCCC1c1noc(C2CC2)n1 (centres undefined) | -5.674% |
| CCS(=O)(=O)CCSc1ccc(Br)cc1 | 61.96% |
| CC(=O)N1CCC(c2nnc3ccc(C(=O)NCCN(C)C)cn23)C1 (centres undefined) | -5.924% |
| Cc1cnc2n1CCN(C)C21CCN(CC2CC2)CC1.O=C(O)C(F)(F)F.O=C(O)C(F)(F)F.O=C(O)C(F)(F)F | 2.342% |
| CC(C)(C)c1nc(CN2CCC(N3CCCCC3)CC2)no1 | 3.179% |
| Cc1occc1C(=O)N1CCCC(c2nncn2C)C1 (centres undefined) | 118% |
| CC(C)N1CCOCC2(CN(Cc3nccs3)CCO2)C1.O=C(O)C(F)(F)F.O=C(O)C(F)(F)F (centres undefined) | 13.74% |
| Cn1ccc(C(=O)N2CCCC(c3cc(O)n(C)n3)C2)n1 (centres undefined) | 89.67% |
| CC(=O)c1ccc(C(=O)N2C[C@@H](CN3CCCC3)[C@@H](CO)C2)cc1 | -35.7% |
| Cc1sc2ncnc(N3CCCC3Cn3cccn3)c2c1C (centres undefined) | 126.3% |
| O=C(O)C(F)(F)F.O=C(c1c[nH]cn1)N1CCOCC2(C1)CN(c1ccccc1)C(=O)CO2 (centres undefined) | 97.27% |
| Cc1ccc(N2CC[C@H](OCC3CC3)[C@@H]2Cc2ccncc2)nn1 | 112.9% |
| CC1CCN(CCNC(=O)C2CCN(C(=O)C(C)(C)C)CC2)CC1 | 2.038% |
| Cc1cc(C)n(-c2ccc(N3CCC(O)CC3)nc2)n1 | -17.54% |
| Cc1cc(S(C)(=O)=O)c(C)c(S(=O)(=O)NCC2CCC2)c1 | -2.164% |
| CC(=O)N1CCC(NC2(Cc3cc(CN(C)C)on3)COC2)CC1 | -3.87% |
| CC(C)=CCC1(C(=O)O)CCCN(c2ccnc(N)n2)C1 (centres undefined) | 0.6776% |
| CN(C)CC(=O)N1CCC2(CCN(Cc3ccccn3)C2=O)C1 (centres undefined) | -12.92% |

| Compound | Percent Effect |
| --- | --- |
| COCC(=O)N1CCc2ccccc2C12CCNCC2.Cl | 112.7% |
| O=C1CCc2cc(NC(=O)N3CCCN(Cc4cccs4)CC3)ccc21 | 4.237% |
| Cc1ncccc1OC1(C(=O)NCCc2ccccn2)CCNCC1 | -3.101% |
| O=C1CCNc2ncc(-c3ccc(Cl)cc3)cc2CN1C1CC1 | 113.7% |
| CC1(Cc2ccc(F)cc2)Cc2cc(C(=O)NCCO)ccc2O1 (centres undefined) | 96.1% |
| CC1(Cc2cccnc2)NCCc2[nH]cnc21 (centres undefined) | 0.4171% |
| CCOCCCC(=O)Nc1c(-c2ccc(F)cc2)ncn1C | -11.11% |
| CCn1ncc2c1C(COC)CN(Cc1cnn(C)c1)C2 (centres undefined) | 98.55% |
| Cc1nsc(NCc2ccc(CS(=O)(=O)NC(C)C)cc2)n1 | -12.57% |
| CN(C)CC(C)(O)CNC(=O)Nc1sc2ccccc2c1Cl (centres undefined) | 1.378% |
| CSc1ccc(C)c(C(=O)N2CCCC(n3cncn3)C2)c1 (centres undefined) | 94.98% |
| O=C(NCc1cccnc1)Nc1ccn(CC(F)F)n1 | -3.627% |
| Cc1nc(CN2CCCN(C(=O)c3sccc3C#N)CC2)cs1 | 111.7% |
| O=C(CCc1nc(Cl)n[nH]1)N1CCC2(CCCNC2=O)C1 (centres undefined) | 7.017% |
| Cc1nccn1C1CCCN(C(=O)c2ccc3c(c2)CCC3)C1 (centres undefined) | 108.9% |
| Cc1ccc2c(c1)nc1n2[C@@H](CNC(=O)c2cncnc2)COC1 | -17.88% |
| O=C(c1ccc[nH]1)N1CCCn2c(CN3CCCCC3)nnc2C1 | 104.7% |
| O=C(CCCc1nc2ccccc2[nH]1)N1CCCC1c1ccncc1 (centres undefined) | 8.641% |
| Cc1cccc2cc(CN3CCC(N4CCOCC4)CC3)c(=O)[nH]c12 | -9.486% |
| COc1c(C2CCCN2C(=O)c2scnc2C)c(C)nn1C (centres undefined) | 97.95% |
| CC(C)(C)C(=O)N1CCC2(COCc3cnc(N4CCOCC4)nc32)C1 (centres undefined) | -4.302% |
| Cc1nn(C)c(C)c1C1CCCN1C(=O)c1cnc2n[nH]c(C)c2c1 (centres undefined) | -6.27% |
| O=C(CN1CCOc2ccc(Cl)cc21)NCCCn1cccn1 | -8.926% |
| CN(C)Cc1cnc2n1CCN(C(=O)Cc1cccc(F)c1)CC2.O=C(O)C(F)(F)F | -14.88% |
| CSCCN1CCN(c2nc(N)ncc2C)CC1 | -15.55% |
| Cc1ccc(C2CSCCN2C(=O)c2ccsc2)o1 (centres undefined) | 6.011% |

| Compound | Percent Effect |
| --- | --- |
| CCOCC(=O)N1CSCC1C(=O)N(C)Cc1ccco1 (centres undefined) | 113.6% |
| CCOc1ncnc2c1CCN(C(=O)c1cnccn1)CC2 | 5.086% |
| CN(C)C(=O)N1CC[C@@H](c2ccc3ccccc3c2)[C@H](O)C1 | 2.148% |
| Cn1c(CN2CCCC2)nnc1C1CCCN(C(=O)N2CCOCC2)C1 (centres undefined) | -16.59% |
| Cc1cn2nc(N3CCCC3Cn3cccn3)sc2n1 (centres undefined) | 112.3% |
| Cc1nc(C(C)C)sc1C(=O)N(C)Cc1cnn(C)c1 | -3.073% |
| CCc1nccn1-c1cncc(C2CCCN2Cc2ccccn2)n1 (centres undefined) | 112.2% |
| O=C(CC1CSc2nccc(=O)n21)NCc1cc(-c2ccco2)on1 (centres undefined) | -4.448% |
| Cc1nc(NC(=O)NC2CC(=O)N(C)C2)nn1C (centres undefined) | 3.668% |
| CS(=O)(=O)c1ccc(NC(=O)N2C[C@H](O)[C@@H](N3CCOCC3)C2)cc1 | -0.5097% |
| Cc1cc2ccccc2n1CCC(=O)N1CCCC1Cn1cccn1 (centres undefined) | -4.808% |
| COc1ccc(N2CCC(C(=O)/N=c3/[nH]ccs3)CC2)nn1 | 7.434% |
| CCn1cncc1C1CC(=O)Nc2c1c(C)nn2C (centres undefined) | -2.495% |
| Cc1ccc(-c2cc(N)c(=O)n(CC(=O)NCC3CCCCC3)n2)s1 | -12.04% |
| COc1ccc(C)cc1-n1cnnc1C1CCOCC1 | 1.298% |
| CCNC(=O)[C@@H]1C[C@H](N)CN1c1cc(C(F)(F)F)nc(N2CCCC2)n1 | -17.39% |
| COc1c(C2CCCN2C(=O)c2ccnn2C)c(C)nn1C (centres undefined) | -14.45% |
| Cc1cnn(CC2CN(CCCS(C)(=O)=O)CCO2)c1 (centres undefined) | -24.88% |
| COCCN(C)C(=O)c1ccc(OC)cc1O | -1.632% |
| CC1=NOC(C(=O)N(C)CCCn2nc(C)cc2C)C1 (centres undefined) | 25.07% |
| CS(=O)(=O)N1CCN2C(=O)N(C3CCOCC3)C[C@H]2C1 | -10.83% |
| Cn1ccc(CN2CCCC23CCN(Cc2nccn2C)CC3)n1.O=C(O)C(F)(F)F.O=C(O)C(F)(F)F | 97.85% |
| O=C(O)C(F)(F)F.O=C(c1ccsc1)N1C[C@@H]2CCN(c3cccnc3)C[C@@H]2C1 | -7.879% |
| Cc1ccc(CN2Cc3nnn(C)c3C(COCc3ccccc3)C2)s1.O=C(O)C(F)(F)F (centres undefined) | 113.4% |
| O=C(O)C(F)(F)F.O=C1NC2(CCN(CCO)CC2)CC1c1ccccc1 (centres undefined) | -11.42% |
| Cc1ccnc(CC(C)N(C)c2cc(CCN)nc(C)n2)c1 (centres undefined) | -16.25% |
